Records with an inconclusive call do not appear. Where a call stands in place of a potency, no number is given. The source made the active and inactive calls. Unless noted, the call rests on the fitted dose curve; in most records, active means well fitted curve in the direction sought with a large enough effect; inconclusive means small, poorly fitted or top-dose-only effect, or another doubt; inactive means no such curve, though single readings can be large; an effect the other way counts as inactive or inconclusive.
How the values were obtained:
[1] = qHTS to identify inhibitors of the type 1 interferon - major histocompatibility complex class I in skeletal muscle: primary screen against the NCATS Mechanism Interrogation Plate v5.0 (MIPE) Libary (AID 1347411); further: nearly all actives have a fitted effect of over 65% in size; further: potency means the concentration at half of the fitted maximal effect
How it was run: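 Luminescence from HiBiT-tagged endogenous HLA-B*08:01 served as the MHC class I read-out. CRISPR-engineered C25cl48 human myoblasts received 4.0 ng/ml IFN-beta plus compound for 24 hrs, with an 11-point, 1:3 series topping at 46 uM final.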

[2] = target: Calcium and integrin-binding protein 1 (Homo sapiens) (UniProt Q99828); test: Primary qHTS for Identification of Calcium Integrin Binding Protein 1 (CIB1) Competitor (AID 1508620);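 further: GST tagged CIB1 binding a fluorescein labelled alphaIIb integrin peptide tracer; top concentration of the series differs between compounds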
How it was run: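 CIB1-GST (1 uM final) and compound incubated 15 min at room temperature before adding FITC-alphaIIb peptide tracer (100 nM final). Competition for binding read by fluorescence polarization (ex 480, em 540) after another 15 min at room temperature.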

[3] = Primary qHTS for small molecule stabilizers of the endoplasmic reticulum resident proteome: Secreted ER Calcium Modulated Protein (SERCaMP) assay (AID 1508630)
How it was run: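 GLuc-SERCaMP-expressing SH-SY5Y cells, pretreated 16 h with compound, are challenged with thapsigargin to empty ER calcium stores; after 4 h, coelenterazine is added directly to the medium and luminescence is imaged.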

[4] = target: Cytochrome P450 2C9 (Homo sapiens) (UniProt P11712); test: Cytochrome P450 family 2 subfamily C member 9 (CYP2C9) small molecule antagonists: luciferase biochemical (cell-free) qHTS assay (AID 1645842; active means well fitted curve in the direction sought with a large enough effect in the repeat runs; an effect the other way counts as inactive or inconclusive; further: nearly all actives have a fitted effect of over 55% in size; further: potency means the concentration at half of the fitted maximal effect)
How it was run: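 Luminescence, after 20 min with luciferin detection reagent, reflected CYP2C9 turnover during a 1 h NADPH-driven reaction at 37C. Enzyme-substrate mix contained 0.4% bovine serum albumin and was preincubated with compound 10 min at room temperature.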

[5] = target: Cytochrome P450 2D6 (Homo sapiens) (UniProt P10635); test: Cytochrome P450 family 2 subfamily D member 6 (CYP2D6) small molecule antagonists: luciferase biochemical (cell-free) qHTS assay (AID 1645840; active means well fitted curve in the direction sought with a large enough effect in the repeat runs; an effect the other way counts as inactive or inconclusive; further: potency means the concentration at half of the fitted maximal effect; nearly all actives have a fitted effect of over 55% in size)
How it was run: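 P450-Glo luminescent screen: recombinant CYP2D6 enzyme–proluciferin substrate mix preincubated with compound 10 min at room temperature, then NADPH regeneration added for 1 h at room temperature. Detection reagent added for 20 min; luciferin light read as relative luminescence units.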

[6] = target: N-terminal Xaa-Pro-Lys N-methyltransferase 1 (Homo sapiens) (UniProt Q9BV86); test: Confirmatory qHTS for Inhibitors of N-terminal methyltransferase 1 (NTMT1): MTaseGlo Assay (AID 1645874); further: potency means the concentration at half of the fitted maximal effect; nearly all actives have a fitted effect of over 65% in size
How it was run: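 Luminescent MTase-Glo read-out of SAH. 125 nM NTMT1, 100 uM SAM, 1 uM SPKRIA substrate, 30 min RT reaction after 15 min compound preincubation. Normalized to no-enzyme and DMSO controls; Hill fit.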

Sequence of Cytochrome P450 2C9 (Homo sapiens) (P11712 whole entry, looked up): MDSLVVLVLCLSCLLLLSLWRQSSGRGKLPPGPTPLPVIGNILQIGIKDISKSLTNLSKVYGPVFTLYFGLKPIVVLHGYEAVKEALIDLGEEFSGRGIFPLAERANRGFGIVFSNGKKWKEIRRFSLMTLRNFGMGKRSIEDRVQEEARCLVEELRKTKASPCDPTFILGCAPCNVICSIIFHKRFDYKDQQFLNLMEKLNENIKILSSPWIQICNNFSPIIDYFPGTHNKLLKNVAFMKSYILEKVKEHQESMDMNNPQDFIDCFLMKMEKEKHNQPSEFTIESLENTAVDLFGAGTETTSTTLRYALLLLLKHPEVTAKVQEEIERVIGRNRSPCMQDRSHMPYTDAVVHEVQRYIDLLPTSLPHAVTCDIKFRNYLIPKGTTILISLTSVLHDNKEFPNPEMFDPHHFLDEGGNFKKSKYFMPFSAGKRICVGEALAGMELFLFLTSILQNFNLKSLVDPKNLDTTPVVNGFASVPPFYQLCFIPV
Sequence of N-terminal Xaa-Pro-Lys N-methyltransferase 1 (Homo sapiens) (Q9BV86 whole entry, looked up): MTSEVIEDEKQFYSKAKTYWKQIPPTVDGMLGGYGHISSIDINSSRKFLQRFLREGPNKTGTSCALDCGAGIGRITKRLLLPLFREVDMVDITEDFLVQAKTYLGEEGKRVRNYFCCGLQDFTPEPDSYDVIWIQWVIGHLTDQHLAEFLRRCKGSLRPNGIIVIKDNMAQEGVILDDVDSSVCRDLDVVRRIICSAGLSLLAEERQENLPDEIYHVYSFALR
Sequence of Calcium and integrin-binding protein 1 (Homo sapiens) (Q99828 whole entry, looked up): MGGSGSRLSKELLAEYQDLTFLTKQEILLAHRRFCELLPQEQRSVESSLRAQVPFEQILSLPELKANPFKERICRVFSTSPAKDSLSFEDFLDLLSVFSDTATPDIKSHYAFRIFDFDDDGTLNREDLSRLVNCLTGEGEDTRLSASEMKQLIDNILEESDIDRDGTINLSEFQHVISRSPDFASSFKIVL
Sequence of Cytochrome P450 2D6 (Homo sapiens) (P10635 whole entry, looked up): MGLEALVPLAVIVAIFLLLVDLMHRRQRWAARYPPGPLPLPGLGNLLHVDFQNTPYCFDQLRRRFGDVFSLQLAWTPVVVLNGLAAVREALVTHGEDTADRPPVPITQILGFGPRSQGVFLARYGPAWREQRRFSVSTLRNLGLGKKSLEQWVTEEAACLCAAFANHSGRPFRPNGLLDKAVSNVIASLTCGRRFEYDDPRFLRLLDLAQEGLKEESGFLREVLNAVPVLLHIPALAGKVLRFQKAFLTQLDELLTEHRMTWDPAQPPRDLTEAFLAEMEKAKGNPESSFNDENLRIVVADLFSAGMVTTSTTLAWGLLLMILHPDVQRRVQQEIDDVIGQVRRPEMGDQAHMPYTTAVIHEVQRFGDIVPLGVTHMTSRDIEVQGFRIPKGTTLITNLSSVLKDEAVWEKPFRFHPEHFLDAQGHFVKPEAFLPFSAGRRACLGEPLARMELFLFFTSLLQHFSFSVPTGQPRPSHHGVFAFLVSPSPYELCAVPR

For `Cc1cc(CN2CCN(c3c(Br)cnc4nc(-c5ccc(N6CCN(C)CC6)cc5)[nH]c34)CC2)no1`, the Potency [1] was 6.58 µM (active), the outcome [2] was “inactive” and the Potency [3] was “inactive”. The Potency [4] was 9.52 µM (active).
For `C#Cc1cccc(Nc2ncnc3cc(OC)c(OCCCCCCC(=O)NO)cc23)c1`, the Potency [1] was 1.65 µM (active), the outcome [2] was “inactive” and the Potency [3] was “inactive”. The Potency [5] was 4.77 µM (active), the Potency [4] was 10.7 µM (active) and the Potency [6] was 31.2 µM (active).
In the case of `CC(C)c1cc(-c2n[nH]c(=O)n2-c2ccc3c(ccn3C)c2)c(O)cc1O`, the Potency [1] is reported as 0.0262 µM (active), the outcome [2] is reported as “inactive” and the Potency [3] is reported as “inactive”. The Potency [4] was 1.69 µM (active).
For `CC1COC2(CCN(c3nc(=O)c4cc(C(F)(F)F)cc([N+](=O)[O-])c4s3)CC2)O1` (centres undefined), the Potency [1] was “inactive”, the outcome [2] was “inactive” and the Potency [3] was “inactive”. For the same molecule, the Potency [4] was “inactive”.
For `CN1CC[C@@H](c2c(O)cc(O)c3c(=O)cc(-c4ccccc4Cl)oc23)[C@@H](O)C1`, the Potency [1] was 0.739 µM (active) and the Potency [3] was “inactive”.
In the case of `O=C(NCCCNc1nc(Nc2cccc(NC(=O)N3CCCC3)c2)ncc1I)c1cccs1`, the Potency [1] is reported as “inactive”, the outcome [2] is reported as “inactive” and the Potency [3] is reported as “inactive”. The Potency [6] was 6.76 µM (active).
With `Cc1[nH]nc2ccc(-c3cncc(OC[C@@H](N)Cc4ccccc4)c3)cc12` the Potency [1] was 1.86 µM (active), the outcome [2] was “inactive” and the Potency [3] was “inactive”. For the same molecule, the Potency [5] was 0.674 µM (active) and the Potency [4] was 9.52 µM (active).
With `Fc1cc(-c2cccc3ncc(-c4cnn(C5CCNCC5)c4)nc23)cc(F)c1CN1CCOCC1` the Potency [1] was 11.7 µM (active) and the Potency [6] was 39.8 µM (active).
With `O=C(c1ccc(Nc2nccc(-c3cc4ccccc4s3)n2)cc1)N1CCC(N2CCCC2)CC1` the Potency [1] was 5.23 µM (active), the outcome [2] was “inactive” and the Potency [3] was “inactive”. The Potency [4] was “inactive”.
With `COc1cccc(Nc2c(C(N)=O)cnc3c(C)cc(S(=O)(=O)c4cccc(C(=O)N(C)C)c4)cc23)c1` the Potency [1] was “inactive”, the outcome [2] was “inactive” and the Potency [3] was “inactive”. For the same molecule, the Potency [4] was 0.849 µM (active).
For `Nc1nc(NCCNc2ncc(-n3ccnc3)c(-c3ccc(Cl)cc3Cl)n2)ccc1[N+](=O)[O-]`, the Potency [1] was 14.7 µM (active), the outcome [2] was “inactive” and the Potency [3] was “inactive”. The Potency [5] was 1.69 µM (active) and the Potency [4] was 0.134 µM (active).

Source: PubChem BioAssay (NCATS)
